# Laboratory results taken from PubChem BioAssay (NCI).
# About 83,000 compounds went through this panel and 20% of them were active in at least one assay; those are over-represented in the sample as a whole.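 Percent growth is the endpoint: 0 to 100 indicates growth inhibition (40 means 60% inhibition), 0 means no net growth, and negative values indicate cell death.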 Unmarked numbers belong to inactive results. Activity calls are given as the source filed them. The calls were made as follows: active = growth percent below 10; inactive = the rest.
# Assays:
# Assay in all cases: NCI-60 one-dose screen, 48 h (100 = growth as untreated, 0 = no growth, -100 = all killed)
# [1] = test system: SR leukemia; settings: 10 µM
# [2] = test system: RPMI-8226 leukemia; settings: 10 µM
# [3] = test system: OVCAR-5 ovarian; settings: 10 µM
# [4] = test system: OVCAR-4 ovarian; settings: 10 µM
# [5] = test system: SK-OV-3 ovarian; settings: 10 µM
# [6] = test system: IGROV1 ovarian; settings: 10 µM
# [7] = test system: OVCAR-3 ovarian; settings: 10 µM
# [8] = test system: HS 578T breast; settings: 10 µM
# [9] = test system: NCI/ADR-RES ovarian; settings: 10 µM
# [10] = test system: T-47D breast; settings: 10 µM
# [11] = test system: BT-549 breast; settings: 10 µM
# [12] = test system: MDA-MB-435 melanoma; settings: 10 µM
# [13] = test system: SW-620 colon; settings: 10 µM
# [14] = test system: MCF7 breast; settings: 10 µM unless noted
# [15] = test system: HCT-116 colon; settings: 10 µM
# [16] = test system: HCC-2998 colon; settings: 10 µM
# [17] = test system: KM12 colon; settings: 10 µM
# [18] = test system: OVCAR-8 ovarian; settings: 10 µM
Structure (SMILES),growth [1],growth [2],growth [3],growth [4] [%],growth [5] [%],growth [6],growth [7],growth [8] [%],growth [9],growth [10] [%],growth [11] [%],growth [12],growth [13] [%],growth [14] [%],growth [15],growth [16] [%],growth [17] [%],growth [18] [%]
Nc1nc(OCc2ccccc2)c2[nH]cnc2n1,84.9%,115%,77.8%,65.9,109,93.4%,109%,93.6,108%,101,94.4,99.3%,102,95.9,95.4%,104,112,–
O=[N+]([O-])c1ccc(/C=C/C=C/c2ccccc2)c(Cl)c1,95.2%,–,102%,82.5,98.8,88%,105%,87.7,108%,74.3,102,99.5%,98.1,74.2,76.6%,97.3,94.5,98.8
CCOc1ccc(I)cc1,114%,–,94%,109,110,117%,116%,111,101%,114,116,112%,105,98.2,102%,106,95.2,96.7
COc1cc2c(cc1O)CC[C@@H]1C2CC[C@@]2(C)C1CC[C@@H]2O (stereo not given in full),15.1%,0% (active),-41.5% (active),65.2,24.1,25.3%,4.72% (active),–,-70.7% (active),31.1,23.4,-46.9% (active),12.1,16.4,7.39% (active),–,33.5,–
COC(=O)/C=C1\Sc2cc(F)ccc2NC1=O,95.5%,92%,83.2%,102,111,102%,115%,121,101%,84.5,127,100%,127,83.7,90.1%,126,107,–
O=S(=O)(O)c1ccc(Cl)c(Cl)c1,99.8%,–,112%,106,103,122%,123%,120,106%,105,97.7,100%,111,99.9,105%,104,111,114
CCOC(=O)C/C(C)=N\O,104%,104%,–,–,103,101%,99.9%,101,96.6%,98.3,97.1,107%,101,101,103%,101,104,109
CCNCCCCNCCCCNCCCCNCCCCNCC,68.5%,82.4%,108%,–,118,–,93.4%,76.2,122%,72.2,123,50.2%,68.3,101,92.6%,101,62.1,–
Oc1ccc(N=Nc2ccc(Br)cc2)c(O)c1,-8.8% (active),–,80.7%,33.7,25.7,-15.3% (active),-65.2% (active),10.4,-55.4% (active),28,46.1,-49% (active),18.8,15.6,18.1%,33.6,–,24.1
Cc1c(O)cccc1O,84%,–,106%,108,97.1,159%,109%,102,94.2%,98.2,77.1,94.9%,99.5,104,103%,102,118,106
Cc1ccncc1C(N)=O,109%,–,138%,96.8,101,–,–,116,133%,84.5,111,118%,98.4,96,94.5%,124,90.1,107
O=P(O)(O)OCC(O)CO (stereo not given),99.6%,–,101%,88.3,106,–,112%,106,–,100,102,109%,107,95.6,102%,107,105,109
c1ccc(/C(=N\N=C(/c2ccccc2)c2cccs2)c2cccs2)cc1,87.3%,–,98.5%,97.1,105,105%,99.7%,105,102%,86.7,102,103%,98,96,91.9%,101,97.1,95
OCc1cccc2ccccc12,104%,–,111%,109,110,120%,105%,–,105%,103,–,116%,–,96.3,103%,108,–,111
O=C(O)CCCC(=O)O,94.7%,–,104%,84.3,104,104%,102%,110,103%,128,118,107%,93.1,101,100%,103,92.4,99.4
NCCCN,101%,–,107%,90,105,–,–,104,112%,98.6,106,109%,104,96.7,109%,112,107,104
CC(=O)c1ccc2c(ccc3ccccc32)c1,97.2%,–,104%,100,112,101%,115%,107,108%,98.9,98.1,96.3%,99.7,96.3,90.3%,109,106,94.7
CC(C)OC(C(=O)O)c1ccccc1 (stereo not given),125%,–,97.1%,96.2,100,124%,110%,112,–,91.5,100,115%,103,93,101%,–,105,109
O=C(CCl)N1CCN(C/C=C/c2ccccc2)CC1,23.1%,–,111%,81.6,99.7,40.8%,116%,100,–,83.8,94,85%,90.3,62.1,68.5%,125,112,80
CC1=C(/C=C/C(C)=C/C=C/C(C)=C/CO)C(C)(C)CCC1,94.8%,–,108%,112,–,117%,109%,105,103%,96.6,108,107%,109,125,107%,108,109,101
